Screening results from PubChem.
PLC-gamma1 inh: blocks human PLC-gamma1 enzyme activity | purified PLC-gamma1, fluorogenic substrate, fluorescence | hit rate 0.84% among 370,000 | inhibition, % at 12.2 µM; in the data active means inhibition above about 9.5%
LEDGF integ inh: blocks HIV-1 LEDGF/p75-dependent DNA integration; inhibition, % at 3.7 µM; TR-FRET IN-LEDGF/p75 DNA integration, Eu/Cy5; hit rate 0.64% among 370,000;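 active means inhibition above the screen-wide mean plus 3 SD, cut at about 13% in these data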;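 further: signal is the Cy5 over europium emission ratio at 671 and 618 nm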
PLCb3 inh: blocks human PLC-beta3 enzyme activity. Q01970. Purified PLC-beta3, fluorogenic substrate, fluorescence. inhibition, % at 12.2 µM. hit rate 0.18% among 370,000; in the data active means inhibition above about 11%
UHRF1 binding: human UHRF1 methylated DNA binding inhibitors; Q96T88; UHRF1 binding to methylated oligo, TR-FRET; inhibition, % at 4.4 µM; hit rate 0.75% among 370,000; AID 687016; in the data active means inhibition above about 21%;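 further: UHRF1 SRA domain binding a hemimethylated CpG hairpin DNA probe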
MBD2 DNA inh: inhibitors of human MBD2 binding to methylated oligonucleotide; Q9UBB5; inhibition, % at 4.4 µM; AID 686964; TR-FRET; hit rate 0.31% among 370,000; in the data active means inhibition above about 13%
IN multimer up: counter-screen for LEDGF/p75 integration inhibitors: HIV-1 integrase multimerization activators; AID 1053131; TR-FRET HIV-1 integrase multimerization, biochemical; activation, % at 7.7 µM; hit rate 17% among 2,000; shares compounds with LEDGF integ inh; in the data active means activation above about 8.9%
TRFRET interf: TR-FRET optical interference, LEDGF/p75 integration counter-screen; shares compounds with LEDGF integ inh; TR-FRET optical interference counterscreen, HIV-1 IN multimerization; inhibition, % at 7.7 µM; 2,000 tested, under 10 active;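 active means inhibition above the mean over all tested compounds plus 3 SD, which no compound reached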
IN-LEDGF confirm: LEDGF/p75-dependent HIV-1 integration inhibition, confirmation; inhibition, % at 3.7 µM; shares compounds with LEDGF integ inh; TR-FRET LEDGF/p75-dependent HIV-1 integration, biochemical; hit rate 36% among 2,000; in the data active means inhibition above about 14%
A number is an active result; n = inactive; x = not tested or not shown. Only some compounds are listed: those with a hit (about 2.3% of all), similar ones and a draw of the others.

SMILES	PLC-gamma1 inh	LEDGF integ inh	PLCb3 inh	UHRF1 binding	MBD2 DNA inh	IN multimer up	TRFRET interf	IN-LEDGF confirm
COc1cccc(CN2C(=O)CCC2(C)C(=O)NC2CCCC2)c1 (centres undefined)	n	22	n	n	n	n	n	n
CC(Nc1cccc2ccccc12)C(=O)N/N=C/c1ccc([N+](=O)[O-])cc1 (centres undefined)	n	16.2	n	n	n	n	n	n
CC(C)C[C@H]1CNC(=O)C(=O)N1C[C@H](Cc1ccc(O)cc1)NC(=O)Cc1ccccc1	n	74.6	n	n	n	n	n	n
O=C(O)/C(=C/c1ccco1)NC(=O)c1ccccc1	n	27	n	n	n	n	n	n
CN1CCN(S(=O)(=O)c2cccc(C(=O)N3CCN(c4ccccc4F)CC3)c2)CC1	n	26	n	n	n	n	n	n
COc1ccc(-n2[nH]c(C)cc2=O)cc1	n	19.4	n	n	n	n	n	n
Cc1ccc(CN2CCCCC(NC(=O)c3cccc([N+](=O)[O-])c3)C2=O)cc1 (centres undefined)	n	n	n	n	n	x	x	x
Cc1nnc(SCC(=O)c2c(N)n(Cc3ccccc3)c(=O)n(C)c2=O)n1C	n	n	n	n	n	x	x	x
Cc1ccc(N(Cc2cc3ccc(C)cc3[nH]c2=O)S(C)(=O)=O)c(C)c1	n	n	n	n	n	x	x	x
CCN1CCN(C(c2ccccc2)c2nnnn2Cc2ccc3c(c2)OCO3)CC1 (centres undefined)	n	25.1	n	n	n	n	n	n
CCC(COC)Oc1cc(NCc2ccccc2)c2ncn(C(C)C)c2c1 (centres undefined)	n	26.5	n	n	n	n	n	29.6
CN(C)c1ccc(O)c2c1CC1CC3C(N(C)C)C(=O)C(C(N)=O)=C(O)[C@@]3(O)C(=O)C1=C2O (some centres undefined)	n	22	n	n	n	10.0	n	n
COc1ccc(C=NNC(=O)c2cc(-c3ccc(C)c(C)c3)n[nH]2)cc1OCc1ccccc1	n	n	n	n	n	x	x	x
CCN(CC)c1ccc(-c2nn3c(-c4ccc(C(C)(C)C)cc4)nnc3s2)cc1	n	n	n	n	n	x	x	x
CCN(CC)S(=O)(=O)c1ccc(N2CCOCC2)c(NC(=O)c2ccc(F)cc2)c1	n	n	n	n	n	x	x	x
C=CCNC(=O)CN(C(=O)Cc1ccc(Cl)nc1)c1cccc(Br)c1	n	n	n	n	n	x	x	x
O=C(CCNS(=O)(=O)c1ccccc1)NNC(=O)C1COc2ccccc2O1 (centres undefined)	n	14	n	n	n	n	n	n
S=c1[nH]nc(-c2cc(-c3ccccc3)n[nH]2)n1/N=C/C=C/c1ccco1	n	n	n	n	n	x	x	x
O=C(O)c1ccc(NC(=O)c2ccc3c(c2)C(=O)N(c2ccccc2)C3=O)cc1	n	n	n	n	n	x	x	x
COc1ccc(OC)c(CN2C(=O)CCCCC2(C)c2nnnn2C2CCCC2)c1 (centres undefined)	n	n	n	n	n	x	x	x
COc1ccc2ccccc2c1C=NNC(=O)c1cc(-c2ccc(C)cc2)n[nH]1	n	n	n	n	n	x	x	x
COc1ccccc1N1CCN(C(=O)c2ccc3nc(-c4ccco4)c(-c4ccco4)nc3c2)CC1	n	n	n	n	n	x	x	x
CCC(=O)Nc1cccc(NC(=O)c2ccccc2Cl)c1	n	56.2	n	n	n	n	n	n
CC(C)(C)C(=O)O[C@@H]1CCC[C@@]2(C(=O)N(Cc3ccccc3)c3ccccc32)[C@H]1NC(=O)CCc1ccccc1	n	n	n	n	n	x	x	x
COc1ccc(NS(=O)(=O)c2ccc3c(c2)[C@H]2C=CC[C@H]2[C@@H](c2ccc(C(=O)O)cc2)N3)cc1	n	52	n	n	n	26	n	58
SMILES	PLC-gamma1 inh	LEDGF integ inh	PLCb3 inh	UHRF1 binding	MBD2 DNA inh	IN multimer up	TRFRET interf	IN-LEDGF confirm
COC(=O)[C@]12C[C@H](CC(=O)N3CCOCC3)C(=O)N(CCc3ccc(OC)c(OC)c3)C1=C[C@H](COCc1ccccc1)O[C@@H]2C	n	n	n	n	n	x	x	x
CC1(C(=O)NS(=O)(=O)C2CC2)CCCN(C(=O)COc2ccc(Cl)cc2Cl)C1 (centres undefined)	n	n	n	n	n	x	x	x
CCCC(=O)Nc1ccc2c(c1)C(=O)N(C)[C@H]1CC[C@@H](CC(=O)OC)O[C@@H]1CO2	n	n	n	n	n	x	x	x
O=C(c1ccc(=O)oc1)N1CCOCC1	n	29.2	n	42.8	n	n	n	58.3
O=C(/C(=N/N=C/c1ccc(O)c(O)c1O)c1ccccc1)c1ccccc1	n	14	n	n	n	n	n	28
Fc1ccc(Nc2cncc(-c3ccsc3)c2)cc1Cl	n	38.3	n	n	n	n	n	15.8
CCC(=O)N/N=C/c1ccc(-c2ccc([N+](=O)[O-])cc2)o1	n	n	n	n	n	x	x	x
CCCCCN1CCCCC(NC(=O)c2ccc(C)cc2)C1=O (centres undefined)	n	n	n	n	n	x	x	x
Cc1nnc(N/N=C\c2ccc(-c3ccccc3[N+](=O)[O-])o2)n1N	n	42.7	n	n	n	n	n	n
O=C(Nc1ncc2c(n1)CC(c1ccco1)CC2=O)c1ccco1 (centres undefined)	n	13.4	n	n	n	n	n	n
COc1ccc(CC(=O)NCCC(C)C)cc1S(=O)(=O)N1CCOCC1	n	89	n	n	n	n	n	n
Cc1ccc(S(=O)(=O)N2CCCC2)cc1C(=O)N1CCN(Cc2ccccc2)CC1	n	22	n	n	n	n	n	n
COc1cccc(OC)c1NC(=O)OC1CCC12CCC(c1ccccc1)CC2 (centres undefined)	n	n	n	n	n	x	x	x
C=CCN1C(=O)[C@@H](CC(=O)NCc2ccccc2)[C@]2(C(=O)OCC)CCCCC/C=C/12	n	n	n	n	n	x	x	x
CC(C)C[C@H](NC1(C(=O)NC2CCCCC2)CCCCC1)C(=O)NCCc1c[nH]c2ccccc12	n	n	n	n	n	x	x	x
COc1ccc2nc(NCCNC(=S)NCCCN3CCOCC3)c(C#N)cc2c1	n	35	n	n	n	n	n	n
O=S1(=O)c2ccc(N3CCC[C@H]3CO)cc2O[C@H]2CCN1C2	n	n	n	n	n	x	x	x
COCCNC(=O)C1(S(=O)(=O)c2ccccc2)CC=CC1	n	23.8	n	n	n	n	n	n
Cc1nc2ccccc2nc1OCC(=O)Nc1ccccc1	n	17	n	n	n	n	n	n
C[C@H]1COc2cc(N3CCCC3)ccc2S(=O)(=O)N1	n	n	n	n	n	x	x	x
C[C@@H]1COc2cc(Br)ccc2S(=O)(=O)N1Cc1cn(CCC2OCCCO2)nn1	n	n	n	n	n	x	x	x
O=C(O)CCCNC(=O)/C=C/c1ccco1	n	38	n	58	n	38	n	87
